Test systems include RPMI-8226 leukemia; OVCAR-8 ovarian; OVCAR-5 ovarian; OVCAR-4 ovarian; SK-OV-3 ovarian; IGROV1 ovarian; OVCAR-3 ovarian; HS 578T breast; NCI/ADR-RES ovarian; T-47D breast.
What all share (assay): NCI-60 one-dose screen, 48 h (100 = growth as untreated, 0 = no growth, -100 = all killed)
What all share (settings): 10 µM unless noted

The structures appear in SMILES notation. This is part of a sample that, as a whole, favours compounds with a hit. Of some 83,000 tested, about 20% had one in any assay.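 How to read the values: 0–100, growth inhibition (40 = 60% inhibited); 0, no net growth; -100 to 0, cell death (-40 = 40% of starting cells died; -100 = all dead).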 Unmarked numbers belong to inactive results. Activity calls are given as the source filed them. Rule for the calls: active = growth percent below 10; inactive = the rest.

For `Nc1ccccc1NC(=O)c1ccc(CSc2nc(N3CCOCC3)c3cccn3n2)cc1`, the growth in the experiment on RPMI-8226 leukemia is -4.81% (active); in the experiment on OVCAR-8 ovarian, 15.9%; in the experiment with OVCAR-5 ovarian, 29.5%; with OVCAR-4 ovarian it was 42%; in the experiment with SK-OV-3 ovarian, 6.2% (active); in the experiment with IGROV1 ovarian, 21.5%. Further, the growth was 1.87% (active) with OVCAR-3 ovarian, 23.1% with HS 578T breast, 3.65% (active) in the experiment on NCI/ADR-RES ovarian and -1.13% (active) with T-47D breast.

As for `COc1ccc(-c2cc(-c3nnc(SCC(=O)Nc4ccc(C(C)=O)cc4)o3)c3ccccc3n2)cc1`, the growth is -19.8% (active) with RPMI-8226 leukemia; -21% (active) with OVCAR-8 ovarian; 71.4% in the experiment with OVCAR-5 ovarian; -49.6% (active) in the experiment on OVCAR-4 ovarian; 17.8% in the experiment with SK-OV-3 ovarian; 9.74% (active) in the experiment on IGROV1 ovarian. For the same compound, the growth in the experiment with OVCAR-3 ovarian was -20.6% (active); in the experiment on HS 578T breast it was -8.38% (active); in the experiment on NCI/ADR-RES ovarian it was 6.03% (active); with T-47D breast, 0.593% (active).

On to `O=C(N/N=C/C[C@@H]1[C@@H](/C=C/[C@@H](O)COc2cccc(Cl)c2)[C@H](O)C[C@@H]1O)c1ccncc1`, for which the growth was 94.5% with RPMI-8226 leukemia; 79.9% with OVCAR-8 ovarian; 97.4% in the experiment with OVCAR-5 ovarian; 104% in the experiment with OVCAR-4 ovarian; 77% in the experiment on SK-OV-3 ovarian; 109% in the experiment on IGROV1 ovarian. In addition, the growth is 105% with OVCAR-3 ovarian, 92.5% with HS 578T breast, 102% with NCI/ADR-RES ovarian and 90.8% in the experiment on T-47D breast.

For the compound `NS(=O)(=O)c1ccc(C2C3=C(CCCC3=O)OC3=C2C(=O)c2ccccc2C3=O)cc1` (stereo not given), the growth in the experiment on RPMI-8226 leukemia was -35.8% (active); in the experiment with OVCAR-8 ovarian, -14.5% (active); in the experiment on OVCAR-5 ovarian it was -53.1% (active); with OVCAR-4 ovarian, -96.6% (active); in the experiment with SK-OV-3 ovarian, -23.9% (active); with IGROV1 ovarian it was -52.3% (active). The growth is -66.1% (active) in the experiment on OVCAR-3 ovarian, -5.38% (active) in the experiment with HS 578T breast, 56.9% with NCI/ADR-RES ovarian and -50.7% (active) with T-47D breast.

As for `CCCCOc1nc2ccc(C)cc2cc1/C=C/C(=O)/C=C/c1ccc2c(c1)OCO2`, the growth in the experiment on RPMI-8226 leukemia was 5.04% (active); with OVCAR-8 ovarian, 38.7%; in the experiment with OVCAR-5 ovarian, 131%; with OVCAR-4 ovarian, 95.4%; with SK-OV-3 ovarian it was 106%; in the experiment with IGROV1 ovarian, 90.3%. Moreover, the growth is 74.6% in the experiment on OVCAR-3 ovarian, 101% in the experiment on HS 578T breast, 91.7% with NCI/ADR-RES ovarian and 62.7% in the experiment with T-47D breast.

Consider `O=c1cc(/C=N\Nc2nc(-c3ccc(Cl)cc3Cl)cs2)c2cc(Cl)ccc2o1`, for which the growth in the experiment on RPMI-8226 leukemia is 90.8%; with OVCAR-8 ovarian it was 99.7%; with OVCAR-5 ovarian, 96.9%; in the experiment with OVCAR-4 ovarian, 85.3%; with SK-OV-3 ovarian, 81.8%; with IGROV1 ovarian, 79.8%. Moreover, the growth is 101% in the experiment on OVCAR-3 ovarian, 101% in the experiment with HS 578T breast, 98.1% with NCI/ADR-RES ovarian and 69.7% in the experiment with T-47D breast.

Take `O=C1C(=O)c2c(nc3ccc(Br)cn23)-c2ccccc21`: the growth in the experiment with RPMI-8226 leukemia is -47.6% (active); with OVCAR-8 ovarian, -90.7% (active); in the experiment on OVCAR-5 ovarian it was -76.9% (active); in the experiment with OVCAR-4 ovarian, -95.1% (active); in the experiment on SK-OV-3 ovarian, -97.6% (active); in the experiment on IGROV1 ovarian, -51.5% (active). Besides, the growth with OVCAR-3 ovarian was -51.4% (active); in the experiment with HS 578T breast it was -52.2% (active); with NCI/ADR-RES ovarian, -31.4% (active); in the experiment on T-47D breast, -59.8% (active).

In the case of `Cc1[nH]c2ncnc(Oc3ccc(NC(=O)Nc4ccc(Cl)c(C(F)(F)F)c4)cc3)c2c1C`, the growth in the experiment on RPMI-8226 leukemia was 44.7%; in the experiment on OVCAR-8 ovarian it was 52%; in the experiment with OVCAR-5 ovarian it was 98%; in the experiment on OVCAR-4 ovarian, 90.1%; in the experiment on SK-OV-3 ovarian, 91.9%; with IGROV1 ovarian, 54.6%. The growth with OVCAR-3 ovarian was 56.3%; with HS 578T breast, 73.8%; in the experiment with NCI/ADR-RES ovarian it was 64.5%; in the experiment with T-47D breast, 36.9%.

With `C(=C\c1cn(-c2ccccc2)nc1-c1ccccc1)/c1nnc(-c2c[nH]c3ccccc23)o1`, the growth in the experiment on RPMI-8226 leukemia is 40.8%; with OVCAR-8 ovarian it was 35.2%; in the experiment on OVCAR-5 ovarian, 93.3%; in the experiment with OVCAR-4 ovarian, 47.9%; with SK-OV-3 ovarian it was 91.8%; with IGROV1 ovarian, 59.2%. In addition, the growth was 20.9% with OVCAR-3 ovarian, 44.7% in the experiment with HS 578T breast, 51.8% in the experiment with NCI/ADR-RES ovarian and 55.5% with T-47D breast.

For the compound `COc1ccc2cc(/C=C3\N=C(c4cc(OC)c(OC)c(OC)c4)OC3=O)c(OC)nc2c1`, the growth in the experiment with RPMI-8226 leukemia is 104%; with OVCAR-8 ovarian, 98.4%; with OVCAR-5 ovarian it was 108%; with OVCAR-4 ovarian it was 101%; with SK-OV-3 ovarian it was 96.5%; in the experiment with IGROV1 ovarian, 109%. Further, the growth was 109% in the experiment on OVCAR-3 ovarian, 97.2% in the experiment on HS 578T breast, 105% in the experiment with NCI/ADR-RES ovarian and 96.5% with T-47D breast.

`COC(=O)CCc1n(Cc2ccc3ccccc3c2)c2ccccc2[n+]1Cc1ccc2ccccc2c1`: the growth in the experiment with RPMI-8226 leukemia was -21.3% (active); with OVCAR-8 ovarian, 6.77% (active); with OVCAR-5 ovarian, 18%; in the experiment on OVCAR-4 ovarian it was 7.13% (active); with SK-OV-3 ovarian, 10.8%; with IGROV1 ovarian it was -26.4% (active). The growth with OVCAR-3 ovarian was -14.2% (active); with HS 578T breast it was 25%; in the experiment with NCI/ADR-RES ovarian, 100%; in the experiment on T-47D breast, -0.425% (active).

With `Cc1cc(C)c2nc(Nc3nc(C)c(C)c(=O)[nH]3)nc(C)c2c1`, the growth in the experiment on RPMI-8226 leukemia is -17.1% (active); in the experiment with OVCAR-8 ovarian, 15.5%; in the experiment with OVCAR-5 ovarian, 48.8%; with OVCAR-4 ovarian, 20.8%; with SK-OV-3 ovarian, 7.87% (active); in the experiment on IGROV1 ovarian it was 9.55% (active). Moreover, the growth was 5.78% (active) in the experiment on OVCAR-3 ovarian, 21.2% with HS 578T breast, 40.8% in the experiment with NCI/ADR-RES ovarian and 18.9% in the experiment with T-47D breast.

On to `Oc1ccccc1-c1nc2c3ccccc3c3ccccc3c2o1`, for which the growth in the experiment with RPMI-8226 leukemia is 75.5%; in the experiment with OVCAR-8 ovarian, 89%; with OVCAR-5 ovarian it was 114%; with OVCAR-4 ovarian, 76.4%; in the experiment on SK-OV-3 ovarian, 90.4%; in the experiment with IGROV1 ovarian, 74.1%. The growth was 97.2% with OVCAR-3 ovarian, 89.5% in the experiment on HS 578T breast, 94.5% with NCI/ADR-RES ovarian and 78.9% in the experiment on T-47D breast.
